Experimental data taken from ChEMBL document CHEMBL4513216, “Probing the Open Global Health Chemical Diversity Library for Multistage-Active Starting Points for Next-Generation Antimalarials” (ACS Infect Dis, 2020).
The whole screen tested about 68,000 compounds, of which about 2,700 (4%) showed an effect of 50% or more. Only a selection was taken, and strong results are over-represented in it overall.

system: Plasmodium berghei; experiment: Screen against P. berghei liver stage (PbLuc), transformed with Luciferase, at 2uM; type: functional, HepG2; details: tested at 2 uM

| Compound | INHIBITION [%] |
| --- | --- |
| O=C(O)c1cc2c(nc1-c1ccncc1)CCN(C1CCOC1)CC2 (centres undefined) | -6.71 |
| CNC(=O)N1CCC2(COCc3c(C)nc(NCc4ccco4)nc32)C1 (centres undefined) | 16.91 |
| Cc1cccc(N(CCC(N)=O)CC(=O)Nc2ccccc2)c1 | 50.31 |
| Cc1ccc(CN(Cc2ccccn2)C(=O)[C@H]2CC[C@@H](N)C2)s1 | 26.74 |
| NC(=O)CN1C(=O)CO[C@H]2CN(Cc3ccc(Cl)cc3)C[C@H]21 | 58.4 |
| Cc1noc(C)c1S(=O)(=O)N1CCC(Oc2cccnn2)CC1 | -12.23 |
| c1cncc(-c2noc(CN3CCOC(Cn4cccn4)C3)n2)c1 (centres undefined) | -0.12 |
| COCCNc1nc(NCCc2ccccc2)nc2nccnc12 | -20.55 |
| c1coc(CN2CCCC3(COCCN(Cc4c[nH]nn4)C3)C2)c1 (centres undefined) | -10.66 |
| CNc1cc(C)nc(C2CN(Cc3cncs3)CCO2)c1 (centres undefined) | -29.68 |
| O=C1[C@H]2CN(Cc3ccc(F)cc3)C[C@H]2CN1c1cncnc1 | -20.89 |
| Cn1cnc2c1CCN(Cc1csc(Cc3ccccc3)n1)C2 | 33.61 |
| CC(C)NC(=O)N1CCCC2(CCN(c3ccsc3)C2=O)C1 (centres undefined) | 17.77 |
| COCc1ncc(-c2nccn2CCn2cnnc2)cn1 | -0.15 |
| O=C(c1ccc(-n2ccnc2)cc1)N1CCCC(n2ccnc2)C1 (centres undefined) | 28.87 |
| Cc1cccc2c1nc(COCC(=O)O)n2-c1cnc(N)cn1 | -15.37 |
| CCNC(=O)[C@@H]1C[C@@H](NC(=O)c2ccsc2)CN1CCCSC | 68.61 |
| CC(=O)N1CCC2(CC1)CN(CC1CC1)c1ccc(F)cc12 | -18.44 |
| CN(C)Cc1cnc(C2CCN(C(=O)c3ccccc3F)C2)[nH]1 (centres undefined) | -17.01 |
| COc1ccccc1[C@@H]1CN(C(=O)c2csc(C)n2)C[C@H]1C(=O)O | 10.69 |
| COCCO[C@H]1CCN(c2cc(OC)ncn2)[C@H]1Cc1cccnc1 | 3 |
| O=C(c1ccncc1)N1CCc2onc(CN3CCCC3)c2C1 | 37.35 |

| Compound | INHIBITION [%] |
| --- | --- |
| CN(C)S(=O)(=O)N1CC[C@]2(C[C@H](OCc3ccncc3)CO2)C1 | 9.65 |
| O=C(NCCCn1cccn1)C1CCC(=O)N(Cc2ccccc2F)C1 (centres undefined) | 12 |
| CS(=O)(=O)N1CC[C@]2(O)CCN(CCCC(=O)c3ccccc3)C[C@@H]2C1 | -30.08 |
| CCN1C[C@@H]2CN(S(=O)(=O)c3cccs3)C[C@@H]2C1=O | 62.25 |
| CN(Cc1nc2ccccc2[nH]1)C(=O)CN(C)c1ccc(Cl)cn1 | 60.71 |
| CCn1cncc1-c1nc2c([nH]1)CC(C)(C)CNC2=O | 50.61 |
| CC1COCCN1C(=O)COc1ccc(Oc2ccccn2)cc1 (centres undefined) | 41.88 |
| FC(F)(F)C1CCc2nnc(CNCc3ccsc3)n2C1 (centres undefined) | -14.84 |
| CCN(Cc1nc(COC)no1)C[C@]1(O)CCCN2CCCC[C@@H]21 | 21.67 |
| CN(C)CC(=O)N1CCCC2(CCC(=O)N(CCc3c[nH]cn3)C2)C1 (centres undefined) | 38.93 |
| Cc1nc2ccccn2c1CN(Cc1cccnc1)CC1CCCO1 (centres undefined) | 41.76 |
| CC(C)C1CN(C(=O)Nc2cnn(CC(F)F)c2)CCO1 (centres undefined) | -5.66 |
| CN(Cc1ccc(F)cc1)CC1(O)CCN(C(=O)c2ccsc2)C1 (centres undefined) | 47.4 |
| COCC(NC1CCSCC1)c1ccnn1C (centres undefined) | 27.55 |
| COc1ccnc(N2C[C@H]3CC[C@@H](C2)N(CC2CC2)C3)n1 | 57.41 |
| COc1cc(N2CCC(c3nccn3Cc3cccnc3)CC2)ncn1 | 5.82 |
| COCC1CN(C(=O)Cc2cccs2)Cc2c1cnn2C (centres undefined) | -41.11 |
| CCCNC(=O)C1CCCN(Cc2csc(C(C)(C)C)n2)C1 (centres undefined) | 52.87 |
| O=S1(=O)c2ccccc2C2(CCN(Cc3cccnc3)C2)N1CC1CC1 (centres undefined) | 30.39 |
| O=C(NC1CCCC1)C1CCN(c2cc(-n3ccnc3)ncn2)CC1 | 70.33 |
| CC1CCCCN1C(=O)c1nc2c(n1C(C)C)CCN(C)C2 (centres undefined) | -19.99 |
| CC1(C)CN(Cc2csc(CS(C)(=O)=O)n2)Cc2ccccc21 | 52.98 |

| Compound | INHIBITION [%] |
| --- | --- |
| Cc1cnc(NCc2cnn(C)c2)nc1-c1cnn(C)c1 | 10.13 |
| CCc1nnc2n1CCN(Cc1cc(Cl)c3c(c1)OCCCO3)C2 | -3.57 |
| COc1ccc(-c2nc(C#N)c(N(C)C)o2)cc1S(=O)(=O)N(C)C | -36.29 |
| O=C(C1CCOCC1)N1CCOC(CC2CCCCC2)C1 (centres undefined) | 28.91 |
| COc1ccc(N(C)C(=O)C2CN(C)CCO2)cc1F (centres undefined) | 71.05 |
| c1cn(Cc2ccc(N3CCCN(C4CCCC4)CC3)nc2)cn1 | 4.63 |
| CCN(Cc1ccc2c(c1)OCO2)C(=O)c1ccc(C)[nH]c1=O | 0.26 |
| Cn1ccnc1CN(Cc1ccccn1)Cc1ccccc1Cl | -8.33 |
| CN1CC2(CCCN(Cc3nnc(-c4ccccc4)o3)CC2)OC1=O (centres undefined) | -16.62 |
| CCOC(C)c1noc(CN(C)C(=O)C2C(C)(C)C2(C)C)n1 (centres undefined) | 20.14 |
| O=c1cc(C2CCNCC2)nc(CCc2ccccn2)[nH]1 | 15.92 |
| CNS(=O)(=O)c1cc(C(=O)N(C)Cc2sccc2C)c(C)o1 | 10.48 |
| CC(C)CCn1ccc(NC(=O)N2CCCC2CN2CCOCC2)n1 (centres undefined) | -39.07 |
| Cc1noc2nc(C3CCN(Cc4ccccn4)CC3)cc(C(F)F)c12 | -32.4 |
| CNc1cc(C2CCCN2C(=O)CCc2ccccc2F)ccn1 (centres undefined) | -34.8 |
| O=C(NCC1CCOC1)c1csc(Cc2ccccc2)n1 (centres undefined) | 28.14 |
| N#Cc1ccc(F)c(CNc2ccc(F)cc2OCCO)c1 | -17.04 |
| COc1cc(S(=O)(=O)N2CCc3ccc(Cl)cc32)cc(C(=O)O)c1OC | 6.3 |
| Fc1ccc(-c2cnc(C3CCNCC3)cn2)cc1 | 14.8 |
| CN1CCCC(N2CCN(c3cc(C(F)(F)F)ccn3)CC2)C1 (centres undefined) | -3.43 |
